Data taken from PubChem BioAssay (NCATS).
Records with an inconclusive call do not appear. Activity calls are given as the source filed them. Unless noted, the call rests on the fitted dose curve; in most records, active means well fitted curve in the direction sought with a large enough effect; inconclusive means small, poorly fitted or top-dose-only effect, or another doubt; inactive means no such curve, though single readings can be large; an effect the other way counts as inactive or inconclusive.

Key:
[1] = NS1 protein of Zika virus - qHTS assay to identify small molecule inhibitors in human HEK 293 cells (AID 1347053); further: nearly all actives have a fitted effect of over 55% in size; further: potency means the concentration at half of the fitted maximal effect
Summary of the method: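 In this cell-based screen, HEK 293 cultures received compound for one hour before Zika MR766 at MOI = 0.5. NS1 was quantified 24 hours later by TR-FRET, normalized to virus-free wells and infected wells.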

[2] = molecular target: T1, Tyrosine-protein phosphatase non-receptor type substrate 1 (Homo sapiens) + Leukocyte surface antigen CD47 (Homo sapiens) (UniProt P78324+Q08722); assay: CD47-SIRPalpha protein protein interaction - LANCE assay qHTS validation (AID 1347057; active means well fitted curve in the direction sought with a large enough effect in the signal ratio, with a control signal flat, not every such curve was filed as active; the % refers to the signal ratio; further: 0% is about no effect)
T1 sequence (P78324 whole entry, looked up, the tested form may be a part): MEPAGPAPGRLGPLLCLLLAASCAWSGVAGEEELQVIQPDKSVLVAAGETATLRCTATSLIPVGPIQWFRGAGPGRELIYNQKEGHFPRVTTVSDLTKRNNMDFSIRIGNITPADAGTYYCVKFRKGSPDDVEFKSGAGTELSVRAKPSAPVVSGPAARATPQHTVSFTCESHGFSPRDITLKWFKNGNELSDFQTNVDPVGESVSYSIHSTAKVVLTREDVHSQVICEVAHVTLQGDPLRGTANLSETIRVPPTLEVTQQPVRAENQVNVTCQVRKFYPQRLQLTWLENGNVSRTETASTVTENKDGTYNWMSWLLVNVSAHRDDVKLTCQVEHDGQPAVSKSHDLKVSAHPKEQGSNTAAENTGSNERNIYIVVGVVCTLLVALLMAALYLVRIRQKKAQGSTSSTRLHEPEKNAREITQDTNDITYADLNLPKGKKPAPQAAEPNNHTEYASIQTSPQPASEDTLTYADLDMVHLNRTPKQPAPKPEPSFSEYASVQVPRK
T1 sequence (Q08722 whole entry, looked up, the tested form may be a part): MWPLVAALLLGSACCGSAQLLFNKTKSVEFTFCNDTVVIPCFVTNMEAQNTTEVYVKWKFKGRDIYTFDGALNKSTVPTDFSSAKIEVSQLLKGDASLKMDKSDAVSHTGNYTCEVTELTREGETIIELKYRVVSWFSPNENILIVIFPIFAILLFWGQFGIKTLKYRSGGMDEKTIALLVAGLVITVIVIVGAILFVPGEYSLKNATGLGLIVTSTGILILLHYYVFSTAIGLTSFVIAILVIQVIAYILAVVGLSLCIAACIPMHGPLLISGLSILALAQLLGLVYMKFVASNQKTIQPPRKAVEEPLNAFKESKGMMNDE
Summary of the method: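 Inhibition of soluble CD47/SIRPalpha ectodomain association by titrated compounds, measured as 665/615 nm time-resolved FRET ratio after sequential 30 min room-temperature incubations.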

[3] = molecular target: T1, Tyrosine-protein phosphatase non-receptor type substrate 1 (Homo sapiens) + Leukocyte surface antigen CD47 (Homo sapiens); assay: CD47-SIRPalpha protein protein interaction - Alpha assay qHTS validation (AID 1347059);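 further: bead proximity luminescence from CD47 binding SIRPalpha after compound preincubation with SIRPalpha; on the % scale 0 is the no-effect control and ±100 the full control effect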
Summary of the method: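 AlphaScreen signal between CD47-His (12.5 nM) and biotin-SIRPalpha (25 nM) soluble extracellular domains, bead-captured via Ni-NTA and streptavidin. Compounds, in 7-point titrations, met SIRPalpha 30 min before CD47; PBS pH 7.4 with 0.05% IGEPAL.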

[4] = molecular target: Parathyroid hormone/parathyroid hormone-related peptide receptor (Homo sapiens) (UniProt Q03431); assay: qHTS for PTHR1 Agonists: Optimization Screen against the NCGC LOPAC library (AID 1347079);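 further: GloSensor cAMP luminescence in HEK-293 GP2 cells expressing human PTHR1 with IBMX; 0% is about no effect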
Chain of Parathyroid hormone/parathyroid hormone-related peptide receptor (Homo sapiens) (Q03431 whole entry, looked up): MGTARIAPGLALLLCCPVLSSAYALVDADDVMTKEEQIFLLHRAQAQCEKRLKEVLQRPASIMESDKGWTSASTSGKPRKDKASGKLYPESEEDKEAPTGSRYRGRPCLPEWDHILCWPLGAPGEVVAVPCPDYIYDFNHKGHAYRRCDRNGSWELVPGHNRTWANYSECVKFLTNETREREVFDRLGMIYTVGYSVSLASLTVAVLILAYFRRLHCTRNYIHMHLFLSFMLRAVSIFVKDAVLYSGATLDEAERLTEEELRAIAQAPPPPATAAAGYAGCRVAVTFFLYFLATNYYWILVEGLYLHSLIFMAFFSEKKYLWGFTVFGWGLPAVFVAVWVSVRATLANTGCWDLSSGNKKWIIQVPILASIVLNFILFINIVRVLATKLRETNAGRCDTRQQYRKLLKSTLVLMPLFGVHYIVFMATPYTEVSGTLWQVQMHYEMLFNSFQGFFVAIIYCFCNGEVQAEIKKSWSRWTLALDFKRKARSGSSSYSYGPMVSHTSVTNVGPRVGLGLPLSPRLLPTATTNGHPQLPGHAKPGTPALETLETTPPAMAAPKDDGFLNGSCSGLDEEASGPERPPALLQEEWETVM
Summary of the method: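 Signal increase flags agonism. GP2 cells, derived from HEK-293, express human PTHR1 and a GloSensor cAMP construct.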

[5] = molecular target: N-terminal Xaa-Pro-Lys N-methyltransferase 1 (Homo sapiens) (UniProt Q9BV86); assay: qHTS Assay for Inhibitors of N-terminal methyltransferase 1 (NTMT1): LOPAC validation of the NTMT1 SAHH-coupled ThioGlo3 Assay (AID 1347143);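 further: SAH from peptide methylation measured as thiol fluorescence via SAHH coupling and ThioGlo3; nearly all actives have a fitted effect of over 70% in size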; further: potency means the concentration at half of the fitted maximal effect
Chain of N-terminal Xaa-Pro-Lys N-methyltransferase 1 (Homo sapiens) (Q9BV86 whole entry, looked up): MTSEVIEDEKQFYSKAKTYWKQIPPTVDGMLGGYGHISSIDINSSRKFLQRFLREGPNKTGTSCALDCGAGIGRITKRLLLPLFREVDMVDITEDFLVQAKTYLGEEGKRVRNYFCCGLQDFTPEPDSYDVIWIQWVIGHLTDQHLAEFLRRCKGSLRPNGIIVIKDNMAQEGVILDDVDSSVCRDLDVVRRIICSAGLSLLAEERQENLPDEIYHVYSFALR
Summary of the method: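 NTMT1 125nM + cpds (various conc.), 1 min RT; add SAM 100uM/SAHH 10uM/ThioGlo3 15uM (addition mix). SAHH-coupled thiol detection, Ex340/Em450, t0 and 30 min RT; signal normalized to background. LOPAC 1280-cpd pilot.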

[6] = system: Zika virus NS2B-NS3 protease (unlinked); assay: Optimization of GU AMC qHTS for Zika virus inhibitors: Unlinked NS2B-NS3 protease assay (AID 1347151); further: nearly all actives have a fitted effect of over 80% in size; further: potency means the concentration at half of the fitted maximal effect
Summary of the method: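 Fluorescence gain (340/450 nm) over 15 min at room temperature, ~20% conversion, gave percent inhibition fitted to a 4-parameter Hill equation; enzyme was unlinked NS2B-NS3 (25 nM final), pH 8.0 Tris buffer.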

[7] = molecular target: Lysine-specific demethylase 5B (Homo sapiens) (UniProt Q9UGL1); assay: Optimization screen for KDM5B Histone Demethylases FDH coupled qHTS against the LOPAC library (AID 1347166); details: KDM5B demethylation, FDH-coupled NADH fluorescence (FDH is formaldehyde dehydrogenase); at 57.5 µM (top of the series); further: 0% is about no effect
Chain of Lysine-specific demethylase 5B (Homo sapiens) (Q9UGL1 whole entry, looked up): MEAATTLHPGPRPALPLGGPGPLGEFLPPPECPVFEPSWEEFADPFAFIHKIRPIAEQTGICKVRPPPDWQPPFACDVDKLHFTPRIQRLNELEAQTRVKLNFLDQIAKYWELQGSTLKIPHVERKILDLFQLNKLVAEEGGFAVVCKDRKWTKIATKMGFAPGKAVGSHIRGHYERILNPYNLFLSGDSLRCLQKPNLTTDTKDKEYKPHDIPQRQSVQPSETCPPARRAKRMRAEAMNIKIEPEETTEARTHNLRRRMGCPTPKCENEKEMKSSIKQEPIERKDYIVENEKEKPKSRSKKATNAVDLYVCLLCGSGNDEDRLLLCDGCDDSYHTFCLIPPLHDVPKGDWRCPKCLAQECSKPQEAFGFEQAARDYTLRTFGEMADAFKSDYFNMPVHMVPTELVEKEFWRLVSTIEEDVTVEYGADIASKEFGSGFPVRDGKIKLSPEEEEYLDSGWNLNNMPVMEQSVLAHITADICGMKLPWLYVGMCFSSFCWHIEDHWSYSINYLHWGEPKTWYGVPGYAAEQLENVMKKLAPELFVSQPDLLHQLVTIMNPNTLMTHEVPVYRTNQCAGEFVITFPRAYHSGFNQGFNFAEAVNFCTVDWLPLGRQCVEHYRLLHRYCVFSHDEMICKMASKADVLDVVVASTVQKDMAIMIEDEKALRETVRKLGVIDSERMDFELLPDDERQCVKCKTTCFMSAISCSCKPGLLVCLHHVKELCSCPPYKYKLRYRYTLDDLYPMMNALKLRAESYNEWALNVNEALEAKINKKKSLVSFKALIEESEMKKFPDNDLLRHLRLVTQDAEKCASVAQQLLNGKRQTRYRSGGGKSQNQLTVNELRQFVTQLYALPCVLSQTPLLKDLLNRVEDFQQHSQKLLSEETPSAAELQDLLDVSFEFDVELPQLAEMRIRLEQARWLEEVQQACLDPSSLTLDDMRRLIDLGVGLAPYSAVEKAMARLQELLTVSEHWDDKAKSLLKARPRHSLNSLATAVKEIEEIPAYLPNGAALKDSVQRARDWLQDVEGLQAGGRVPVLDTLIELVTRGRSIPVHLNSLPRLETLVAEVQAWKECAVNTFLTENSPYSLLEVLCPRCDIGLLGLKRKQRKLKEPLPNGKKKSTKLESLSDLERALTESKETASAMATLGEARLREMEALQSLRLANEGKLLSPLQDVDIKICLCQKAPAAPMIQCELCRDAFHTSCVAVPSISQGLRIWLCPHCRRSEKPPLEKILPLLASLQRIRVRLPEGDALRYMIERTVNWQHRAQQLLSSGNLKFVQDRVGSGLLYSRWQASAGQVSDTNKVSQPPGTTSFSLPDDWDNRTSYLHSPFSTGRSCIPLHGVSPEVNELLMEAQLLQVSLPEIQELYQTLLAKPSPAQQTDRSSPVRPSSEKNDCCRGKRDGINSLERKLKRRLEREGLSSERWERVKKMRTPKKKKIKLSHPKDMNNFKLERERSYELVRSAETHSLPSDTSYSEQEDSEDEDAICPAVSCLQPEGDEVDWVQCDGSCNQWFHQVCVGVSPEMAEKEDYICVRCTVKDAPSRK
Summary of the method: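 KDM5BDeltaAP (200nM final) in 50mM HEPES pH 7.5, 0.01% Tween-20 was preincubated with compound for 10 min at room temperature. A substrate mix of 12.5uM H3K4Me3, 25uM a-ketoglutarate, ascorbate, Fe2+, NAD+ and formaldehyde dehydrogenase was then added. NADH fluorescence (340/450 nm) was read initially and after 30 min.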

[8] = system: Zika virus NS2B-NS3 protease; assay: Primary screen GU AMC qHTS for Zika virus inhibitors (AID 1347154);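 further: 0% = no-inhibitor control and -100% = no-enzyme control; nearly all actives have a fitted effect of over 70% in size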
Summary of the method: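 Fluorogenic AMC-substrate cleavage by noncovalent NS2B-NS3 protease complex (25 nM, pH 8.0 Tris buffer with Tween 20) followed for 15 minutes at room temperature (~20% conversion). Percent inhibition from ex340/em450 signal change, fitted by 4-parameter Hill equation.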

OC[C@H]1NC[C@@H](O)[C@@H]1O
inactive: Potency [1] | Potency [2] | Potency [3] | Potency [4] | Potency [5] | Potency [6] | activity, negative = inhibition [7] 1.64%

O=C(O)[C@H]1NCCC[C@H]1C(=O)O
inactive: Potency [1] | Potency [2] | Potency [3] | Potency [4] | Potency [5] | Potency [6] | activity, negative = inhibition [7] -4.16%

CC1CNCCN1S(=O)(=O)c1cccc2cnccc12 (stereo not given)
inactive: Potency [1] | Potency [2] | Potency [3] | Potency [4] | Potency [5] | Potency [6] | Potency [8] | activity, negative = inhibition [7] -12.8%

N#C/C(=C\c1ccc(O)c(O)c1)C(=O)NCCc1ccccc1
active: Potency [5] 44.7 µM | Potency [6] 2.38 µM
inactive: Potency [1] | Potency [2] | Potency [3] | Potency [4]

OCC1NCC(O)C(O)C1O (stereo not given)
inactive: Potency [1] | Potency [2] | Potency [3] | Potency [4] | Potency [5] | Potency [6] | activity, negative = inhibition [7] -3.55%

Cc1ccc([N+](=O)[O-])cc1S(=O)(=O)N(C)C
inactive: Potency [1] | Potency [2] | Potency [3] | Potency [4] | Potency [5] | Potency [6] | activity, negative = inhibition [7] -0.674%

c1ccc(C(NCc2cccnc2)(c2ccccc2)c2ccccc2)cc1
inactive: Potency [1] | Potency [2] | Potency [3] | Potency [4] | Potency [5] | Potency [6] | Potency [8] | activity, negative = inhibition [7] -13.8%

O=[N+]([O-])c1cccc2cn[nH]c12
inactive: Potency [1] | Potency [2] | Potency [3] | Potency [4] | Potency [5] | Potency [6] | Potency [8] | activity, negative = inhibition [7] -3.93%

C[C@](Cc1ccc(O)c(O)c1)(NN)C(=O)O
active: Potency [5] 39.8 µM
inactive: Potency [1] | Potency [2] | Potency [3] | Potency [4] | Potency [6]

Nc1ccc(N2C(=O)c3ccccc3C2=O)c(Cl)c1
inactive: Potency [1] | Potency [2] | Potency [3] | Potency [4] | Potency [5] | Potency [6] | activity, negative = inhibition [7] -4.03%

CC(C)(C)c1cc(/C=C(\C#N)C(N)=S)cc(C(C)(C)C)c1O
active: Potency [6] 21.2 µM
inactive: Potency [1] | Potency [2] | Potency [3] | Potency [4] | Potency [5] | Potency [8] | activity, negative = inhibition [7] -26.1%

c1ccc2c(c1)CC(N1CCN(c3cccc4c3OCCO4)CC1)C2
inactive: Potency [1] | Potency [2] | Potency [3] | Potency [4] | Potency [5] | Potency [6] | activity, negative = inhibition [7] -5.51%

N#Cc1cc2nc(O)c(O)nc2cc1[N+](=O)[O-]
inactive: Potency [1] | Potency [2] | Potency [3] | Potency [4] | Potency [5] | Potency [6] | Potency [8] | activity, negative = inhibition [7] -14.6%

N=C(N)SCCc1cnc[nH]1
inactive: Potency [1] | Potency [2] | Potency [3] | Potency [4] | Potency [5] | Potency [6] | Potency [8] | activity, negative = inhibition [7] -14.3%

CC(C)(CO)Cc1cc(C(C)(C)C)c(O)c(C(C)(C)C)c1
inactive: Potency [1] | Potency [2] | Potency [3] | Potency [4] | Potency [5] | Potency [6] | Potency [8] | activity, negative = inhibition [7] -8.2%

CN(C)C(=O)/N=N/C(=O)N(C)C
active: Potency [5] 7.08 µM
inactive: Potency [1] | Potency [2] | Potency [3] | Potency [4] | Potency [6]

Oc1ccc(/C=C/c2ccc(/C=C/c3ccc(O)cc3)c(Br)c2)cc1
inactive: Potency [1] | Potency [2] | Potency [3] | Potency [4] | Potency [5] | Potency [6] | activity, negative = inhibition [7] 662%

CCCn1c(=O)c2[nH]c(C3CCCC3)nc2n(CCC)c1=O
inactive: Potency [1] | Potency [2] | Potency [3] | Potency [4] | Potency [5] | Potency [6] | Potency [8] | activity, negative = inhibition [7] -5.16%

C=CCN1CCc2c(cc(O)c(O)c2Cl)C(c2ccccc2)C1 (stereo not given)
inactive: Potency [1] | Potency [2] | Potency [3] | Potency [4]
active: Potency [5] 20 µM | Potency [6] 18.9 µM

O=C(O)Cc1ccc(O)c(O)c1
inactive: Potency [1] | Potency [2] | Potency [3] | Potency [4] | Potency [6]
active: Potency [5] 31.6 µM

N[C@@H](CCCC(=O)O)C(=O)O
inactive: Potency [1] | Potency [2] | Potency [3] | Potency [4] | Potency [5] | Potency [6] | activity, negative = inhibition [7] -3.82%

O=C(O)/C(=C/c1c(C(=O)O)[nH]c2cc(Cl)cc(Cl)c12)c1ccccc1
inactive: Potency [1] | Potency [2] | Potency [3] | Potency [4] | Potency [5] | Potency [6] | activity, negative = inhibition [7] -2.54%

O=c1cc(O)cc(/C=C/c2ccc(O)c(O)c2)o1
inactive: Potency [1] | Potency [2] | Potency [3]
active: Potency [5] 44.7 µM | Potency [6] 13.4 µM

Cc1cccc(C2CN(C)CCc3c2cc(O)c(O)c3Cl)c1 (stereo not given)
active: Potency [5] 56.2 µM
inactive: Potency [1] | Potency [2] | Potency [3] | Potency [6]

CNCCNS(=O)(=O)c1cccc2cnccc12
inactive: Potency [1] | Potency [2] | Potency [3] | Potency [4] | Potency [6] | Potency [8] | activity, negative = inhibition [7] -11.7%

S=C(S)N1CCCC1
inactive: Potency [2] | Potency [3] | Potency [4] | Potency [6] | Potency [8]
active: Potency [1] 7.94 µM
